Source: PubChem BioAssay (several laboratories)
PREPL inh: PREPL enzyme inhibitors, primary screen, biochemical, fluorescence polarization. Prolyl endopeptidase-like (Homo sapiens), Q4J6C6. recombinant PREPL, fluorescence polarization activity-based probe. inhibition, % at 5.96 µM. 0.68% of 320,000 active; in the data active = inhibition above about 43%
CHT inh: inhibitors of human choline transporter CHT. AID 488975, 2010. 0.86% of 310,000 active. CHT-expressing cells, membrane potential dye, choline response; hits give low values. High affinity choline transporter 1 (Homo sapiens), Q9GZV3. B-score at 10 µM;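 active = B-score over 3 SD under the library average, and starting fluorescence ratio not unusually high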;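 also: choline stimulus applied at its EC90 after an EC20 pre-addition; B-score computed on integrated fluorescence ratio after choline addition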
AI-2 QS modul: Vibrio harveyi AI-2 quorum sensing modulators, primary screen, JMH597 strain, luminescence/OD600 ratio | 0.4% of 300,000 active | activity change, % at 7.5 µM | Vibrio harveyi JMH597 AI-2 luminescence/OD600 ratio, 9 h; hits give low values; strain lacks LuxN and CqsS sensors; 0 = neutral-control median; in the data active = activity change below about -75%, passing the limit was not always enough; inconclusive = no clear call, values can overlap the other calls;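 also: luminescence divided by OD600 gain over 9 h not by final OD600 alone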
CHT allo act: CHT positive allosteric modulators, primary screen, cell-based, membrane potential dye, choline EC20; B-score at 10 µM; CHT-expressing cells; hits give high values; LV-AA mutant CHT in HEK293 cells; High affinity choline transporter 1 (Homo sapiens), Q9GZV3; 0.49% of 310,000 active;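 active = initial fluorescence not abnormally high and integrated response B-score, plate-corrected, over 3 SD above library mean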
ALR H2O2 inh: inhibitors of human ALR sulfhydryl oxidase, primary screen, biochemical, H2O2 detection, HRP-luminol luminescence, single point; FAD-linked sulfhydryl oxidase ALR (Homo sapiens), P55789; purified ALR, DTT oxidation; inhibition, % (test concentration not listed); 3.8% of 290,000 active; AID 485317, 2010;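 active = mean replicate inhibition above about 79%, with every replicate also reaching it, limit read from the data; inconclusive = only one of the two criteria met; inactive = mean below limit and not every replicate reaching it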
Target sequence (P55789 whole entry, looked up): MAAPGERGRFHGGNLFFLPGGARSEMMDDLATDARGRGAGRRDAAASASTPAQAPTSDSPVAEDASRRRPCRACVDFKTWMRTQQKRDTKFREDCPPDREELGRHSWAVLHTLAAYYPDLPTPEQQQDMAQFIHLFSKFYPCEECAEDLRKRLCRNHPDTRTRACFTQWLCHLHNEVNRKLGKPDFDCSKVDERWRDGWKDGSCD
CHT inh conf: CHT inhibitors, confirmation, cell-based, membrane potential dye, duplicate; CHT-expressing cells, choline membrane potential dye; LV-to-AA substituted CHT, HEK293 cells; AID 493221, 2011; 70% of 2,400 active; CHT activity remaining % of control (hits give low values), % at 10 µM; shares compounds with CHT inh;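 active = choline transporter activity left, mean of duplicates at 10 µM, below buffer-only control mean minus 3 SD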;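 also: depolarization triggered by choline at its EC90 following an EC20 pre-addition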
HEK293 MPD ctr: membrane potential effects in parental HEK293, counter-screen for CHT inhibitor project, cell-based, membrane potential dye; shares compounds with CHT inh; choline response; active = decrease or increase beyond buffer ±3SD; membrane potential ratio readout (active if shifted either direction beyond buffer ±3SD; no single direction) at 10 µM; 4% of 2,400 active; AID 493222, 2011;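 also: parental cells lack the transporter so any hit is non-specific; ratio is peak minus trough fluorescence over baseline after EC90 choline challenge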
Numbers stand for hits; – = inactive; ? = inconclusive; · = not tested or not shown. Sampled rows, rich in hits. Any-hit rate of the full collection: about 5%.

SMILES	PREPL inh	CHT inh	AI-2 QS modul	CHT allo act	ALR H2O2 inh	CHT inh conf	HEK293 MPD ctr
NS(=O)(=O)c1cccc(NC(=O)CSc2nnc(-c3ccncc3)n2C2CC2)c1	–	·	·	·	–	·	·
O=S(=O)(c1cccc(-c2csc(N/N=C/c3ccco3)n2)c1)N1CCOCC1	–	–	–	–	–	·	·
Cc1nnc2n1N=C(c1ccc(F)cc1F)CS2	–	·	·	·	–	·	·
COc1ccc(C(=O)NC(=S)N2CCN(c3ccccc3OC)CC2)cc1OC	–	–	–	–	–	·	·
COC(=O)c1ccc(O)c(Sc2cc(C(=O)OC)ccc2O)c1	–	-5.3	–	–	88	–	–
CCCCC(=O)NNC(=S)NC(=O)c1ccc(C)cc1	–	-9.05	–	–	98.5	30.0%	–
NC(=O)c1ccc(NC(=O)COC(=O)c2ccccc2Nc2ccccc2)cc1	–	–	–	–	–	·	·
COc1ccc(OCC(=O)NC(=S)Nc2ccccc2F)cc1	–	-5.23	–	–	–	59.5%	–
CN1CCC(N(C)C(=S)NCCc2ccccc2)CC1	–	-7.3	–	–	–	–	–
COc1ccc(NC(=O)NCCN2CCN(c3cc(OC)ccc3OC)CC2)cc1	–	–	–	–	–	·	·
Cc1nnc(SCc2nnc(-c3cccs3)o2)n1C	–	-7	–	–	–	–	–
Oc1ccc(-c2n[nH]c(C(F)(F)F)c2-c2ccccc2)c(O)c1	–	-5.2	–	–	97	62%	–
O=C(CN1C(=O)NC2(CCCc3ccccc32)C1=O)N1CCc2ccccc2C1 (stereo unspecified)	–	-6.1	–	–	–	34%	–
N=c1n(Cc2ccccc2)c2ccccc2n1CC(O)COc1ccccc1 (stereo unspecified)	–	-9.8	–	–	·	38%	–
CC1CCN(C(=O)c2ccc3c(c2NCCO)C(=O)c2ccccc2C3=O)CC1	–	-6.3	–	–	–	50%	2.3
Cn1nc(C(=O)NCCCN2CCCCC2)c2c1-c1ccccc1SC2	–	-5.5	–	–	–	37%	–
CCOC(=O)CN1C(=N)N(c2nc(NC(C)C)nc(NC(C)C)n2)CC1=O	–	–	–	–	–	·	·
O=C(CN1CCN(Cc2ccccc2Cl)C1=O)NC1CCCCCCC1	–	-5.2	–	–	–	–	–
Oc1ccc(/C=N/N2CCCCC2)c(O)c1O	–	–	–	–	–	·	·
CCCCCCNC(=O)c1cn(CC)c2cc(N3CCN(C)CC3)c(F)cc2c1=O	–	–	–	–	–	·	·
CCc1nnc(NC(=O)c2cc(S(=O)(=O)N(CC)CC)ccc2Cl)s1	–	-5.85	–	–	–	52.1%	–
Cc1cc(C)cc(N(C(=O)c2csnn2)C(C(=O)NC2CCCCC2)c2ccccn2)c1 (stereo unspecified)	–	–	–	–	–	·	·
COc1ccc(S(=O)(=O)c2cnc3ccc(OC)cc3c2N2CCC3(CC2)OCCO3)cc1	–	-9.7	–	–	–	23%	–
COc1cccc(/C=N/NC(=O)C(=O)NCc2cccnc2)c1OC	–	-5.9	–	–	–	–	–
O=C(NNc1nc(-c2ccccc2)cs1)c1ccccc1	–	-7.8	–	–	–	62%	–
SMILES	PREPL inh	CHT inh	AI-2 QS modul	CHT allo act	ALR H2O2 inh	CHT inh conf	HEK293 MPD ctr
Cc1ccc(C(=O)CCC(=O)NC2CCCC(C)C2C)cc1 (stereo unspecified)	–	-5.2	–	–	–	58%	–
Cc1cccc(OCC(=O)NCC(C)(C)N2CCOCC2)c1	–	·	·	·	–	·	·
COc1cc(OC)cc(C(=O)NCC(=O)OCC(=O)C(C)(C)C)c1	–	–	–	–	–	·	·
O=C(Nc1ccccc1Cl)NC1(C(=O)NCc2cccnc2)CCCCC1	–	–	–	–	–	·	·
Clc1ccc2c(c1)[C@H]1OCC[C@H]1[C@@H](c1ccco1)N2	–	–	–	–	–	·	·
O=C1C(=O)N(CCN2CCOCC2)C(c2cccnc2)/C1=C(/O)c1ccc(Cl)cc1 (stereo unspecified)	–	-9.5	–	–	–	–	–
OCc1nc2ccccc2n1CCOc1ccccc1	–	–	–	–	–	·	·
COc1nccnc1NS(=O)(=O)c1ccc(NC(=S)NC(=O)c2ccc(F)cc2)cc1	–	–	–	–	–	·	·
CN1CCN(c2ccc([N+](=O)[O-])cc2C(=O)c2ccc(Br)cc2)CC1	–	–	–	–	–	·	·
Cc1cc(NC(=O)CCC(=O)N(Cc2ccccc2)C(C(=O)NC2CCCC2)c2ccco2)no1 (stereo unspecified)	–	–	–	–	·	·	·
O=C(O)c1cccc(NC(=O)c2ccc3c(c2)C(=O)N(c2ccccc2)C3=O)c1	–	–	–	–	–	·	·
CSc1nsc(/C=C/Nc2ccc(O)cc2C)c1C#N	–	–	–	–	–	·	·
O=C(c1ccco1)N1CCN(c2ccc(Cl)cc2)CC1	–	–	–	–	–	·	·
COC(=O)c1ccccc1SCC(=O)Nc1ccc(N2CCOCC2)cc1	–	–	–	–	–	·	·
CC(=O)c1ccc(NC(=O)[C@@H]2CCCN2C2=NS(=O)(=O)c3ccccc32)cc1	–	·	·	·	–	·	·
O=C(N/N=C/c1ccccn1)C1CC1	–	–	–	–	–	·	·
Cc1ccc[n+](CC(=O)Nc2ccc([N+](=O)[O-])cc2)c1	–	–	–	–	?	·	·
CNC(=O)CSc1nc2sccc2c(=O)n1-c1ccccc1	–	–	–	–	–	·	·
CCN1CCN(C(=O)CCc2nc3ccccc3n2-c2ccccc2)CC1	–	-6.1	–	–	–	40%	–
CCCc1nc2oc3c(NCC4CCCO4)ncnc3c2c2c1COC(C)(C)C2 (stereo unspecified)	–	-8.1	–	–	–	16%	–
COc1cc(C(=O)O)c2ccccc2n1	–	–	–	–	–	·	·
O=C1NN(c2ccccc2)C(=O)/C1=C/c1coc2ccccc2c1=O	–	-5.3	–	–	97	31%	–
C[C@H]1COC(=O)CC/C=C\C[C@H](CC(=O)N(CCO)Cc2ccccc2)C(=O)N1	–	·	·	·	–	·	·
Cc1cccc(OCCCn2c(CCNC(=O)C(C)C)nc3ccccc32)c1	–	-5.1	–	–	–	–	–
CCc1ccc(/C=C/c2c([N+](=O)[O-])c(=O)n(C)c(=O)n2C)cc1	–	–	–	–	·	·	·
CC1CCOC(c2coc3ccccc3c2=O)O1 (stereo unspecified)	–	–	–	–	–	·	·
O=S(=O)(Nc1nc(-c2ccccc2)cs1)c1cccc(C(F)(F)F)c1	–	-7.7	–	–	–	51%	–
